From PubChem BioAssay AID738 (SRMLSC, 2007)
Screen size: about 98,000 compounds; about 4,900 (5%) were called active. The sample as a whole holds a higher share of actives than the screen did. Values without a mark were called inactive. Cut-off read from the data, not from the text of the source: active = inhibition above about 30%; inactive = the rest.

test: yeast control strain growth suppression – counter-screen for post-Golgi transport modulator project, primary screen (AID 738); conditions: efflux-deficient yeast background strain, growth absorbance A615, 16 h; at 10 µM; active compounds read high

| Compound | inhibition |
| --- | --- |
| COc1ccc(-c2ccc(Nc3ccc(S(=O)(=O)N4CCCC4)cc3)nn2)cc1OC | -1.56% |
| COc1cc(OC)c(NC(=O)c2ccc(Br)o2)cc1Cl | 2.65% |
| S=C(NCc1ccc(Cl)cc1)NC12CC3CC(CC(C3)C1)C2 | 69.2% (active) |
| CCC(c1nnnn1C1CCCC1)N1CCN(C(=O)c2ccco2)CC1 (stereo not drawn) | 12.4% |
| Cn1c(SCc2nc3ccccc3s2)nnc1-c1ccc2c(c1)OCO2 | 33.8% (active) |
| Cc1ccc(NC(=O)C(C)c2cccc(C(=O)c3ccccc3)c2)cc1 (stereo not drawn) | 9.41% |
| CCOC(=O)C(=O)Nc1nc(-c2ccccc2)c(CC)s1 | -2.8% |
| O=C(c1cc(-c2cccc(O)c2)on1)N1CCc2ccccc2C1 | 41% (active) |
| S=c1nccc(-c2cc(Cl)sc2Cl)[nH]1 | -1.82% |
| O=C1C=C(c2ccc(Cl)cc2)C(=O)N1Nc1ccccc1 | 99.5% (active) |
| C=CCOc1cccc(CNn2cn[nH]c2=S)c1 | 5.3% |
| O=C(NCCCN1CCCCCC1)C1CC(=O)N(C2CCCC2)C1 (stereo not drawn) | 39.6% (active) |
| COc1cc(/C=N/O)cc(Br)c1OCc1cccc(Cl)c1 | 68% (active) |
| C=CCNC(=O)c1csc(-c2ccccc2)n1 | -0.15% |
| N#C/C(=C(/O)Cc1cccc2ccccc12)c1nc2ccccc2s1 | 0.29% |
| Cc1ccc(OC(=O)c2ccccc2C(=O)OCC(F)(F)C(F)F)cc1 | 5.33% |
| OC(COc1ccc2ccccc2c1)CN1CCOCC1 (stereo not drawn) | 15.5% |
| O=C(NCN1CCN(CCO)CC1)c1cnccn1 | -5.66% |
| Cc1ccc(-c2noc(CSc3nnc(-c4ccncc4)n3-c3ccc(F)cc3)n2)cc1 | 38.4% (active) |
| COc1ccc(Oc2c(Cl)cnn(-c3ccccc3)c2=O)cc1 | -3.86% |
| COc1ccc(N2CCN(Cc3ccc(Br)s3)CC2)cc1 | 1.68% |
| CC(C)N(c1ccccc1)c1ncnc(NCCC(=O)O)c1[N+](=O)[O-] | 5.97% |
| COc1ccccc1N(C)S(=O)(=O)c1ccc(C(=O)N2CCC(C(N)=O)CC2)cc1 | 1.96% |
| CCOC(=O)Nc1ccc(S(=O)(=O)N(C)C(C)C)cc1 | 4.8% |
| CC(C)Oc1ccc(CCc2n[nH]c(=S)n2Cc2ccccc2)cc1 | -1.67% |

| Compound | inhibition |
| --- | --- |
| Cc1ccc2cc(CCNC(=O)c3c(-c4ccccc4Cl)noc3C)c(=O)[nH]c2c1 | 9.09% |
| Cc1cccc(-n2cnc(C(=O)Nc3cccnc3)c2)n1 | 31.6% (active) |
| Cc1ccc(-n2nc(N)c3c(=O)oc(N(C)C)nc32)cc1 | 33.1% (active) |
| Cn1sc(NC(=O)c2ccccc2)nc1=O | 4.34% |
| Cc1noc(C)c1C(=O)N(CC(=O)NC1CCCC1)Cc1ccccc1F | 2.95% |
| CCOC(=O)c1cnc(-c2ccccc2)nc1Oc1ccc(C)cc1 | 4.35% |
| Cc1ccc(Oc2ccc3c(c2)C(=O)N(c2cccc4cccnc24)C3=O)cc1 | 9.43% |
| CCCCCCOC(=O)NCC(O)c1ccccc1 (stereo not drawn) | 4.19% |
| O=C(Nc1ccccc1)c1ccc2nsnc2c1 | 12.1% |
| CSc1ccc(-c2c(C#N)c(N)nc3c2c(C)nn3-c2ccccc2)cc1 | 2.79% |
| CCOC(=O)c1[nH]c2ccc(OC)cc2c1NC(=O)CCN1CCN(Cc2ccccc2)CC1 | 1.92% |
| Cc1cc(C)c2cc(CN(Cc3nnnn3Cc3ccc(F)cc3)C3CCCC3)c(=O)[nH]c2c1 | 41.1% (active) |
| CC1Cc2ccccc2N1C(=O)c1cc2sccc2n1Cc1ccccc1 (stereo not drawn) | 15.2% |
| Cc1ccccc1OC(=O)Cn1c(C(F)(F)F)nc2ccccc21 | 12.9% |
| c1ccc(-n2nnnc2NC2CCCCCC2)cc1 | 2.73% |
| CCOC(=O)N1CCC(NC(=O)Cn2cc3c(n2)CCCCC3)CC1 | 31.9% (active) |
| Cc1c(NC(=O)c2cc(-c3ccc(Cl)s3)nc3ccccc23)c(=O)n(-c2ccccc2)n1C | 44.6% (active) |
| O=C(CCc1ccccc1)NCc1cccnc1 | 6.95% |
| Cc1ccc(C(=O)N2CCCC2)c(F)c1F | -0.75% |
| C=CCn1c(SCCOc2ccc(OC)cc2)nnc1C(NC(=O)c1ccc(OC)cc1)C(C)C (stereo not drawn) | 10.1% |
| CCC(C)NC(=O)CCCc1ccccc1 (stereo not drawn) | 28.4% |
| CCOc1c2ccc(C(=O)NCc3ccc4c(c3)OCO4)cc2nn1C | 24.1% |
| CC(C)(C)NC(=O)NC(=O)COC(=O)Cn1c(C(F)(F)F)nc2ccccc21 | 2.81% |
| CCCCNCc1ccc(SC)cc1 | 3.73% |
| Cc1ccccc1C(=O)N1CCC(C(=O)Nc2ccc(S(=O)(=O)N(C)C(C)C)cc2)CC1 | -2.28% |

| Compound | inhibition |
| --- | --- |
| COc1ccccc1N1CCN(CCCCOc2ccc(F)cc2)CC1 | -0.55% |
| Cc1nn2c(c1-c1ccccc1)N=C(c1ccco1)CC2c1ccccc1 (stereo not drawn) | 32.2% (active) |
| COC(=O)c1ccccc1NC(=O)CN(Cc1ccc(Cl)cc1)S(C)(=O)=O | 20.7% |
| Cc1cc(OCCOc2cccc3cccnc23)c(C)cc1Cl | 7.3% |
| CCOC(=O)/C(=C\c1ccc([N+](=O)[O-])cc1)C(=O)c1cc(C(C)=O)c(Nc2ccccc2)s1 | 92% (active) |
| O=S(=O)(N/N=C\c1cccn1-c1ccccc1)c1ccc2ccccc2c1 | 16.6% |
| CCCCCCn1c(SCC(=O)c2ccccc2)nc2c1c(=O)[nH]c(=O)n2C | 12.4% |
| O=c1[nH]n(-c2cccc(Cl)c2)c2ncccc12 | 16.8% |
| O=C(COc1ccccc1)NCc1ccc2c(c1)OCO2 | 9.88% |
| CN(C)c1ccc(NC(=S)N(CCc2ccccc2)C2CC(=O)N(c3c(Cl)cccc3Cl)C2=O)cc1 (stereo not drawn) | 5.66% |
| O=C(Nc1ccccc1)c1nnsc1S(=O)(=O)c1ccc(Cl)cc1 | 97.8% (active) |
| Cc1noc(C)c1COC(=O)c1cc2ccccc2cc1O | 19.3% |
| CC(C)CC(=O)N/C(N)=N/c1nc2ccccc2s1 | 13.9% |
| COCCNC(=O)Cn1cc2c(n1)CCCCC2 | 2.72% |
| Cc1oc(-c2ccccc2F)nc1CS(=O)(=O)CC(=O)NCCCN(C)C1CCCCC1 | 13.5% |
| CS(=O)(=O)N1CCN(c2ccc(C(=O)NC3C4CC5CC(C4)CC3C5)cc2[N+](=O)[O-])CC1 (stereo not drawn) | -2.2% |
| O=C(NCc1cccnc1)c1ccc(CS(=O)(=O)c2ccc(Br)cc2)o1 | -2.42% |
| COc1ccc(-c2csc(N3CCN(Cc4ccc5c(c4)OCO5)CC3)n2)cc1 | -2.01% |
| O=C(CSc1nnnn1-c1ccc2c(c1)CCC2)Nc1ccc2c(c1)OCCO2 | 39.2% (active) |
| Cc1cc(C)c(C#N)c(SCc2[nH]nc3c2C(c2ccccc2)C(C#N)=C(N)O3)n1 (stereo not drawn) | -0.29% |
| O=C(Oc1ccc([N+](=O)[O-])cc1)c1ccc2ccccc2n1 | 41.8% (active) |
| CCCc1nc2ccccc2c(C(=O)OCc2nnc(-c3cc(OC)c(OC)c(OC)c3)o2)c1CC | 3.36% |
| O=C(NC1CC1)c1ccc2c(c1)NC(=O)c1ccccc1S2 | -5.47% |
| CCOC(=O)c1ccc(N2C(=O)CC(N3CCC(C(=O)OCC)CC3)C2=O)cc1 (stereo not drawn) | 0% |
| CCOc1ccccc1Oc1cn[nH]c1-c1ccc(OC)cc1O | 52.3% (active) |

| Compound | inhibition |
| --- | --- |
| O=Cc1c(N2CCN(c3cccc(Cl)c3)CC2)nc2ccccn2c1=O | 20% |
| CCOC(=O)c1sc2nc(SC)nc(-c3ccccc3)c2c1N | -7.15% |
| COc1ccccc1NC(=O)COc1ccc(C(=O)OCC(=O)N(C(C)C)C(C)C)cc1OC | 13.2% |
| O=C(c1ccc(F)cc1)c1c[nH]c(C(=O)NCc2cccnc2)c1 | 1.34% |
| CC1CN(c2nc(-c3ccccc3)nnc2-c2ccccc2)CC(C)O1 (stereo not drawn) | 31.6% (active) |
| CC(CNc1ccc([N+](=O)[O-])cc1)NC(=O)c1ccccc1Br (stereo not drawn) | 1.54% |
| Cn1cccc1C(=O)NC(=O)COC(=O)Cc1coc2ccc3ccccc3c12 | 33% (active) |
| NS(=O)(=O)c1cccnc1Nc1cccc(Cl)c1 | 7.66% |
| CCN(CC)CCN1C(=O)C(=O)/C(=C(/O)c2cnn(-c3ccccc3)c2C)C1c1cccs1 (stereo not drawn) | 10.5% |
| CCOc1ccc2nc(NCCNS(=O)(=O)c3ccccc3)c(C#N)cc2c1 | -2.23% |
| O=C(CN1C(=O)NC2(CCCC2)C1=O)Nc1ccc(F)c(F)c1F | 3.79% |
| Cc1cccc(C)c1-n1c(C)cc(/C=C2\C(=O)NN(c3ccccc3)C2=O)c1C | 20.6% |
| CCc1ccc(NC(=O)CSc2nc3ccccc3c(=O)n2CCN2CCOCC2)cc1 | 7.51% |
| C=CCn1c(N)c(C(=O)OCC(C)C)c2nc3ccccc3nc21 | 9.88% |
| O=C(CNC(=O)c1cc2c(s1)CCC2)Nc1ccccc1Br | -4.14% |
| CCC(=O)NNc1cc(=O)c2c(=O)n(C)c(=O)n(C)c2[nH]1 | 0% |
| O=S(=O)(N1CCOCC1)N1CCN(c2ccccc2F)CC1 | -1.25% |
| Cc1ccc(CNC(=O)C2CC(=O)N(C3CCCCCCC3)C2)cc1 (stereo not drawn) | 11.5% |
| Clc1ccc(-c2nnc(-c3ccccc3)nc2N2CCSCC2)cc1 | 51% (active) |
| COc1ccccc1NC(=S)NC(=O)C(C)C | 12.3% |
| Cc1n[nH]c(=O)n1-c1ccc(Oc2ccccc2)cc1 | 20.1% |
| COCCn1c(CN(Cc2ccccc2)Cc2ccccc2)nc2c1c(=O)n(C)c(=O)n2C | 14.8% |
| CCOC(=O)C1(S(=O)(=O)c2ccccc2)CCN(Cc2ccccc2)CC1 | 4.95% |
